Laboratory results: PubChem BioAssay (NCI)
This is part of a sample that, as a whole, favours compounds with a hit. Of some 83,000 tested, about 20% had one in any assay.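 Growth was measured after 48 h exposure to one concentration of compound in 96-well plates. Values under 10 count as active.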 Unmarked numbers belong to inactive results. Calls of active or inactive are those of the source.

Tests used:
Experiment in all cases: NCI-60 one-dose screen, 48 h (100 = growth as untreated, 0 = no growth, -100 = all killed)
Conditions in all cases: 10 µM
DU-145 prostate = test system: DU-145 prostate
K-562 leukemia = test system: K-562 leukemia
MALME-3M melanoma = test system: MALME-3M melanoma
MDA-MB-231 breast = test system: MDA-MB-231 breast
SF-268 CNS = test system: SF-268 CNS
SF-295 CNS = test system: SF-295 CNS
SF-539 CNS = test system: SF-539 CNS
UACC-257 melanoma = test system: UACC-257 melanoma
M14 melanoma = test system: M14 melanoma
HCT-15 colon = test system: HCT-15 colon
HT29 colon = test system: HT29 colon
SNB-75 CNS = test system: SNB-75 CNS
SNB-19 CNS = test system: SNB-19 CNS
U251 CNS = test system: U251 CNS
PC-3 prostate = test system: PC-3 prostate
SK-MEL-5 melanoma = test system: SK-MEL-5 melanoma
UACC-62 melanoma = test system: UACC-62 melanoma
LOX IMVI melanoma = test system: LOX IMVI melanoma
SK-MEL-28 melanoma = test system: SK-MEL-28 melanoma

Compound: Cc1ccc(C(=O)NNC(=O)CSc2nc3ccccc3c(=O)[nH]2)cc1
- growth (DU-145 prostate): 105%
- growth (K-562 leukemia): 97.6%
- growth (MALME-3M melanoma): 91.7%
- growth (MDA-MB-231 breast): 91.1%
- growth (SF-268 CNS): 101%
- growth (SF-295 CNS): 96.3%
- growth (SF-539 CNS): 98.7%
- growth (UACC-257 melanoma): 105%
- growth (M14 melanoma): 108%
- growth (HCT-15 colon): 103%
- growth (HT29 colon): 111%
- growth (SNB-75 CNS): 83.1%
- growth (SNB-19 CNS): 92.8%
- growth (U251 CNS): 104%
- growth (PC-3 prostate): 90.4%
- growth (SK-MEL-5 melanoma): 98.7%
- growth (UACC-62 melanoma): 89.4%
- growth (LOX IMVI melanoma): 96.3%
- growth (SK-MEL-28 melanoma): 104%

Compound: CCCCOc1ccc(Nc2nc3ccccc3nc2Nc2ccc(OCCCC)cc2)cc1
- growth (DU-145 prostate): 87.9%
- growth (K-562 leukemia): 77.3%
- growth (MALME-3M melanoma): 106%
- growth (MDA-MB-231 breast): 109%
- growth (SF-268 CNS): 82%
- growth (SF-295 CNS): 87.5%
- growth (SF-539 CNS): 106%
- growth (UACC-257 melanoma): 97.3%
- growth (M14 melanoma): 88.5%
- growth (HCT-15 colon): 64.4%
- growth (HT29 colon): 73.7%
- growth (SNB-75 CNS): 89.5%
- growth (SNB-19 CNS): 84.1%
- growth (U251 CNS): 67.3%
- growth (PC-3 prostate): 59.7%
- growth (SK-MEL-5 melanoma): 96.3%
- growth (UACC-62 melanoma): 90.6%
- growth (LOX IMVI melanoma): 102%
- growth (SK-MEL-28 melanoma): 109%

Compound: CN(C)c1ccc(/C=C/c2nc3ccccc3c(=O)n2CC(=O)Nc2ccc(Cl)cc2)cc1
- growth (DU-145 prostate): 36.7%
- growth (K-562 leukemia): 68.7%
- growth (MALME-3M melanoma): 15.5%
- growth (MDA-MB-231 breast): 35.1%
- growth (SF-268 CNS): 58.5%
- growth (SF-295 CNS): 27.9%
- growth (SF-539 CNS): -63.6% (active)
- growth (UACC-257 melanoma): 78.7%
- growth (M14 melanoma): 65.2%
- growth (HCT-15 colon): 42.2%
- growth (HT29 colon): 31.9%
- growth (SNB-75 CNS): 64%
- growth (SNB-19 CNS): 34.8%
- growth (U251 CNS): 39.7%
- growth (PC-3 prostate): 30.2%
- growth (SK-MEL-5 melanoma): 55.7%
- growth (UACC-62 melanoma): 70.6%
- growth (LOX IMVI melanoma): 9.3% (active)
- growth (SK-MEL-28 melanoma): 66%

Compound: Cc1cccc(-c2nc(Nc3ccccc3C(=O)O)c3ccccc3n2)c1
- growth (DU-145 prostate): 50.5%
- growth (K-562 leukemia): 28.7%
- growth (MALME-3M melanoma): 37.2%
- growth (MDA-MB-231 breast): 66.1%
- growth (SF-268 CNS): 37.5%
- growth (SF-295 CNS): 27.1%
- growth (SF-539 CNS): 47.7%
- growth (UACC-257 melanoma): 49.2%
- growth (M14 melanoma): 25.2%
- growth (HCT-15 colon): 14.3%
- growth (HT29 colon): 39.7%
- growth (SNB-75 CNS): 55.3%
- growth (SNB-19 CNS): 21.2%
- growth (U251 CNS): 26.6%
- growth (PC-3 prostate): 29.5%
- growth (SK-MEL-5 melanoma): 6.01% (active)
- growth (UACC-62 melanoma): 28%
- growth (LOX IMVI melanoma): 36.4%
- growth (SK-MEL-28 melanoma): 50%

Compound: COc1ccc(CN2[C@@H](C(=O)NCc3ccc(C(=O)NO)cc3)Cc3c([nH]c4ccccc34)[C@@H]2C2CC2)cc1
- growth (DU-145 prostate): 15.8%
- growth (K-562 leukemia): 6.95% (active)
- growth (MALME-3M melanoma): 12.8%
- growth (MDA-MB-231 breast): 5.56% (active)
- growth (SF-268 CNS): 20.9%
- growth (SF-295 CNS): 3.12% (active)
- growth (SF-539 CNS): 15.3%
- growth (UACC-257 melanoma): 36.3%
- growth (M14 melanoma): 16.1%
- growth (HCT-15 colon): 19.5%
- growth (HT29 colon): 10.9%
- growth (SNB-75 CNS): -12% (active)
- growth (SNB-19 CNS): 34.4%
- growth (U251 CNS): 24.8%
- growth (PC-3 prostate): 30.2%
- growth (SK-MEL-5 melanoma): -19.9% (active)
- growth (UACC-62 melanoma): 3.09% (active)
- growth (LOX IMVI melanoma): 11.7%
- growth (SK-MEL-28 melanoma): 24.8%

Compound: COc1ccc(-c2nc(Nc3ccccc3S(N)(=O)=O)c3ccccc3n2)cc1
- growth (DU-145 prostate): 7.82% (active)
- growth (K-562 leukemia): 34.1%
- growth (MALME-3M melanoma): -7.51% (active)
- growth (MDA-MB-231 breast): -33.6% (active)
- growth (SF-268 CNS): 22.5%
- growth (SF-295 CNS): 61.3%
- growth (SF-539 CNS): -4.27% (active)
- growth (UACC-257 melanoma): 91.2%
- growth (M14 melanoma): 75.8%
- growth (HCT-15 colon): 28.1%
- growth (HT29 colon): 8.94% (active)
- growth (SNB-75 CNS): 109%
- growth (SNB-19 CNS): 57.7%
- growth (U251 CNS): 3.82% (active)
- growth (PC-3 prostate): 55.6%
- growth (SK-MEL-5 melanoma): 61.3%
- growth (UACC-62 melanoma): 56.5%
- growth (LOX IMVI melanoma): -79.9% (active)
- growth (SK-MEL-28 melanoma): 76.7%

Compound: OCCCNc1oc(-c2ccccc2)nc1[P+](c1ccccc1)(c1ccccc1)c1ccccc1
- growth (DU-145 prostate): 8.36% (active)
- growth (K-562 leukemia): 11.1%
- growth (MALME-3M melanoma): -26% (active)
- growth (MDA-MB-231 breast): -8.13% (active)
- growth (SF-268 CNS): 6.17% (active)
- growth (SF-295 CNS): 2.62% (active)
- growth (SF-539 CNS): 4.68% (active)
- growth (UACC-257 melanoma): -10.3% (active)
- growth (M14 melanoma): 10.1%
- growth (HCT-15 colon): 45.9%
- growth (HT29 colon): 6.51% (active)
- growth (SNB-75 CNS): -2.93% (active)
- growth (SNB-19 CNS): 4.56% (active)
- growth (U251 CNS): 13.7%
- growth (PC-3 prostate): 9.56% (active)
- growth (SK-MEL-5 melanoma): -100% (active)
- growth (UACC-62 melanoma): -70.2% (active)
- growth (LOX IMVI melanoma): -16.6% (active)
- growth (SK-MEL-28 melanoma): 7.68% (active)

Compound: Cc1ccc(C(=O)CSc2nnc(-c3c[nH]c4ccccc34)n2-c2ccccc2)cc1
- growth (DU-145 prostate): 78.9%
- growth (K-562 leukemia): 27.2%
- growth (MALME-3M melanoma): 35.1%
- growth (MDA-MB-231 breast): -2.39% (active)
- growth (SF-268 CNS): 29.7%
- growth (SF-295 CNS): 11.1%
- growth (SF-539 CNS): 22.1%
- growth (UACC-257 melanoma): 77.3%
- growth (M14 melanoma): 51.2%
- growth (HCT-15 colon): 43.8%
- growth (HT29 colon): 7.13% (active)
- growth (SNB-75 CNS): -1.21% (active)
- growth (SNB-19 CNS): 19.7%
- growth (U251 CNS): 9.78% (active)
- growth (PC-3 prostate): 43%
- growth (SK-MEL-5 melanoma): 32.9%
- growth (UACC-62 melanoma): 23.9%
- growth (LOX IMVI melanoma): -19.5% (active)
- growth (SK-MEL-28 melanoma): 49%

Compound: Nc1nc(-c2ccccc2)cs1
- growth (DU-145 prostate): 66.7%
- growth (K-562 leukemia): 28.2%
- growth (MALME-3M melanoma): 74.4%
- growth (MDA-MB-231 breast): 61.8%
- growth (SF-268 CNS): 48.3%
- growth (SF-295 CNS): 37.7%
- growth (SF-539 CNS): 53.4%
- growth (UACC-257 melanoma): 81.9%
- growth (M14 melanoma): 72.2%
- growth (HCT-15 colon): 23.7%
- growth (HT29 colon): 78.6%
- growth (SNB-75 CNS): 59.2%
- growth (SNB-19 CNS): 77%
- growth (U251 CNS): 28.3%
- growth (PC-3 prostate): 25.1%
- growth (SK-MEL-5 melanoma): 59.1%
- growth (UACC-62 melanoma): 53.4%
- growth (LOX IMVI melanoma): 22%
- growth (SK-MEL-28 melanoma): 87.9%

Compound: CN1CCO/C1=C(/NC(=O)c1ccc(Cl)cc1)[P+](c1ccccc1)(c1ccccc1)c1ccccc1
- growth (DU-145 prostate): 95.2%
- growth (K-562 leukemia): 50.3%
- growth (MALME-3M melanoma): 69.2%
- growth (MDA-MB-231 breast): 61.8%
- growth (SF-268 CNS): 97%
- growth (SF-295 CNS): 80.2%
- growth (SF-539 CNS): 94.5%
- growth (UACC-257 melanoma): 62.4%
- growth (M14 melanoma): 88.5%
- growth (HCT-15 colon): 107%
- growth (HT29 colon): 57.7%
- growth (SNB-75 CNS): 91.6%
- growth (SNB-19 CNS): 76.5%
- growth (U251 CNS): 84.1%
- growth (PC-3 prostate): 68.2%
- growth (SK-MEL-5 melanoma): 70.3%
- growth (UACC-62 melanoma): 48.5%
- growth (LOX IMVI melanoma): 39.8%
- growth (SK-MEL-28 melanoma): 75.5%

Compound: O=C(NO)c1ccc(CNc2nc(-c3ccccc3)c3ccccc3n2)cc1
- growth (DU-145 prostate): 10.2%
- growth (K-562 leukemia): 9.84% (active)
- growth (MALME-3M melanoma): -34.4% (active)
- growth (MDA-MB-231 breast): -21.8% (active)
- growth (SF-268 CNS): 7.8% (active)
- growth (SF-295 CNS): -49% (active)
- growth (SF-539 CNS): 1.02% (active)
- growth (UACC-257 melanoma): 1.34% (active)
- growth (M14 melanoma): 9.54% (active)
- growth (HCT-15 colon): -6.55% (active)
- growth (HT29 colon): 4.73% (active)
- growth (SNB-75 CNS): 29%
- growth (SNB-19 CNS): -8.9% (active)
- growth (U251 CNS): -37.7% (active)
- growth (PC-3 prostate): 16.7%
- growth (SK-MEL-5 melanoma): -87.8% (active)
- growth (UACC-62 melanoma): -87.2% (active)
- growth (LOX IMVI melanoma): -96.9% (active)
- growth (SK-MEL-28 melanoma): -2.7% (active)
